Where “and” joins values, the source holds several entries; their conditions need not be identical. Equal entries are not always repeated. Records with an inconclusive call do not appear. Values without a mark were called inactive. Calls of active or inactive are those of the source. The call rests on the fitted dose curve; in most records, active means well fitted inhibition curve with a large enough effect; inconclusive means small, poorly fitted or top-dose-only effect; inactive means flat fitted curve, though single readings scatter.

One experiment relates to CRL-7250. Nature of the experiment: Cytotoxic Profiling of Annotated Libraries Using Quantitative High-Throughput Screening (AID 1296008). Further: potency means the concentration at half of the fitted maximal effect. On max response: on the % scale 0 is the no-effect control and ±100 the full control effect. The conditions noted are these: Five cell lines viability, CellTiter-Glo ATP luminescence, 48-72 h; max response: active compounds read low. In a few lines: (§1)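 Compounds were pin-transferred onto cells and incubated 48 or 72 hr at 37 degree Celsius, 95% humidity. CellTiter-Glo was added, plates sat 10 min at room temperature, then ATP-coupled luminescence was imaged as the viability read-out.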

The subject of another experiment is HEK293. The experiment is described as above. The conditions noted are these: Five cell lines viability, CellTiter-Glo ATP luminescence, 48-72 h; max response: active compounds read low. In a few lines:
as §1

The subject of a further experiment is NIH3T3. The description is as above. As to conditions: Five cell lines viability, CellTiter-Glo ATP luminescence, 48-72 h; max response: active compounds read low. In a few lines: as §1
For experiment [1], the system named is HaCat. The experiment is described as above. The conditions noted are these: Five cell lines viability, CellTiter-Glo ATP luminescence, 48-72 h; max response: active compounds read low. The procedure, abridged: as §1
For a further experiment, the system named is KB-3-1. The description is as above. The conditions noted are these: Five cell lines viability, CellTiter-Glo ATP luminescence, 48-72 h; max response: active compounds read low. The procedure, abridged:
as §1

For experiment [2], the system named is HACAT. The experiment in a line: qHTS assay to identify novel small-molecules to repurpose for Merkel cell carcinoma treatment (AID 1296009). The conditions noted are these: MCC and control cell lines, CellTiter-Glo viability, 72 h; at 44.8 µM (top of the series) unless noted. In a few lines:
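Viability readout: ATP luminescence (CellTiter-Glo) after 72 hr drug exposure at 37 degree celsius. Dose-response format was 8 points for NPC and 11 points for MIPE; data normalized to in-plate controls.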
Further: nearly all actives have a fitted effect of over 60% in size.

In the case of `Cc1nc(C#Cc2ccnc(Cl)c2)c(C)n1-c1ccc(F)cc1`, the Potency was 18.4 µM (active) with CRL-7250 and 7.31 µM (active) with HEK293. In addition, the max response in the experiment with NIH3T3 is -10.7%.

With `CCO[C@H]1CN(C2CCC(O)(c3ccc4c(c3)OCO4)CC2)C[C@@H]1NC(=O)CNC(=O)c1cccc(C(F)(F)F)c1` (stereo partly drawn), the results for the max response with CRL-7250, with HaCat [1] and in the experiment with KB-3-1 were 1.15%, 1.49% and 7%, respectively.

In the case of `O=C(Nc1ccc(Cl)cc1)c1ccccc1NCc1ccncc1`, the max response with CRL-7250 was 0.592%; with HaCat [1], -24.7%; in the experiment with KB-3-1, -12.3%.

As for `C[C@H](Nc1ncnc2nc[nH]c12)c1cc2cccc(Cl)c2c(=O)n1-c1ccccc1`, the max response with CRL-7250 is -26.4%; with HEK293 it was -90.1%. For the same molecule, the Potency with NIH3T3 is 4.61 µM (active).

`CNC(=O)[C@@H](c1ccccc1)N1CCc2cc(OC)c(OC)cc2[C@@H]1CCc1ccc(C(F)(F)F)cc1`: the values for the max response with CRL-7250 and in the experiment with NIH3T3 were -4.36% and -22.6%, respectively. In addition, the Potency with HEK293 was 16.4 µM (active).

Consider `O=C(Nc1cccnn1)N1CCN(c2nccc(-c3ccc(F)c(F)c3)n2)CC1`, for which the figures for the max response with CRL-7250, in the experiment on HEK293 and in the experiment with NIH3T3 were -5.59%, -4.09% and -4.62%, respectively.

As to `CN1CCN(C2CCN(C(=O)Nc3cc(Oc4ccc(NC(=O)C5(C(=O)Nc6ccc(F)cc6)CC5)c(F)c4)ccn3)CC2)CC1`, the Potency with CRL-7250 was 9.2 µM (active); in the experiment on HEK293, 13 µM (active); in the experiment with NIH3T3 it was 2.59 µM (active).

For `c1ccc(-c2ccc(CNc3nc(-c4ccccn4)nnc3-c3ccccc3)cc2)cc1`, the Potency was 5.8 µM (active) in the experiment with CRL-7250, 5.17 µM (active) in the experiment with HEK293 and 3.66 µM (active) in the experiment with NIH3T3.

Turning to `COC1CC(O[C@H]2CC[C@]3(C)C4CC[C@]5(C)C(C6=CC(=O)OC6)=CCC56OC46CC[C@@H]3C2)OC(C)C1O[C@@H]1O[C@H](CO[C@@H]2O[C@H](CO)[C@@H](O)[C@H](O)[C@H]2O)[C@@H](O)[C@H](O)[C@H]1O` (stereo partly drawn), the Potency is 1.55 µM (active) in the experiment on CRL-7250 and 1.74 µM (active) in the experiment with HEK293. The result in the experiment on NIH3T3 was inactive.

As for `O=S(=O)(Nc1cc(Cl)c(Oc2cnc3ccccc3c2)c(Cl)c1)c1ccc(Cl)cc1Cl`, the molecule was classed as inactive in the experiment with CRL-7250, in the experiment with HaCat [1] and in the experiment on HACAT [2]. In addition, the max response in the experiment with HEK293 was -18.7%.

In the case of `Cc1cc(Nc2nc(-c3ccccc3)nc3ccccc23)n[nH]1`, the Potency in the experiment with CRL-7250 was 5.17 µM (active); with HEK293 it was 7.31 µM (active); in the experiment with NIH3T3 it was 9.2 µM (active).

Regarding `O=C(NO)c1cnc(N2CCN(S(=O)(=O)c3ccc4ccccc4c3)CC2)nc1`, the Potency in the experiment with CRL-7250 was 7.96 µM (active); with NIH3T3 it was 2.24 µM (active). For the same molecule, the max response in the experiment on HEK293 is -106%.

Consider `Cc1cc2c(F)c(Oc3ncnn4cc(OCC(C)OC(=O)C(C)N)c(C)c34)ccc2[nH]1` (stereo not drawn), for which the max response with CRL-7250 is -5.94%. The Potency with HEK293 was 6.51 µM (active). Moreover, the call in the experiment with HaCat [1] and with HACAT [2] was inactive.

`COc1ccc(C2(CNC(=O)c3ccc(NC(=O)c4ccco4)cc3)CCOCC2)cc1`: the max response in the experiment with CRL-7250 is -30.6%; in the experiment with HaCat [1], -26.6%; with KB-3-1 it was 8.83%.

With `C=CC(=O)Nc1cccc(Nc2nc(Nc3ccc(OCCOC)cc3)ncc2F)c1`, the values for the Potency in the experiment on CRL-7250, in the experiment on HEK293 and with NIH3T3 were 5.17 µM (active), 8.2 µM (active) and 5.8 µM (active), respectively.

As to `Nc1ncnc2c1nc(Cl)n2C1OC2COP(=O)(O)OC2C1O` (stereo not drawn), the Potency is 6.51 µM (active) in the experiment with CRL-7250, 1.64 µM (active) in the experiment on HEK293 and 5.8 µM (active) in the experiment with NIH3T3.

Take `C=C1C(=O)O[C@H]2C3=C(C)CCC[C@]3(C)C(=O)C[C@@H]12`: the Potency in the experiment on CRL-7250 was 18.4 µM (active); in the experiment on HEK293, 5.8 µM (active); with NIH3T3 it was 16.4 µM (active).

For `C=C(C)C(=O)O[C@H]1[C@H]2C(=C)C(=O)O[C@@H]2C[C@@H](C)[C@@H]2O[C@@H]2C(=O)[C@](C)(O)[C@@H]1OC(=O)C(=C)C`, the Potency was 7.09 µM (active) in the experiment with CRL-7250, 2.52 µM (active) in the experiment with HEK293 and 3.55 µM (active) in the experiment with NIH3T3.

On to `Cc1cc(C(=O)Nc2cc(Nc3ccc4c(/C=C/c5ccccn5)n[nH]c4c3)ccc2F)n(C)n1`, for which the values for the Potency with CRL-7250, with HEK293 and in the experiment on NIH3T3 were 18.4 µM (active), 11.6 µM (active) and 0.731 µM (active), respectively.

Take `CC1CCCC[C@H]2C(=O)C=C[C@H](O)[C@@H]2CC(=O)O1` (stereo partly drawn): the figures for the Potency in the experiment with CRL-7250, with HEK293 and in the experiment on NIH3T3 were 8.2 µM (active), 1.64 µM (active) and 18.4 µM (active), respectively.

With `O=C1NC(=O)C(c2cnc3ccccn23)=C1c1cn2c3c(cc(F)cc13)CN(C(=O)N1CCCCC1)CC2`, the Potency in the experiment with CRL-7250 is 46.1 nM (active) and 33.1 nM (active); with HEK293, 0.295 µM (active). For the same molecule, the molecule was called inactive in the experiment with HaCat [1] and in the experiment on HACAT [2].

As to `Cc1[nH]c2ccc(F)cc2c1-c1nc2c3cccnc3c3ncccc3c2[nH]1`, the Potency was 3.66 µM (active) in the experiment with CRL-7250, 4.61 µM (active) in the experiment on HEK293 and 14.6 µM (active) in the experiment on NIH3T3.

Consider `CC(C)C[C@@H]1NC(=O)[C@@H]2C[C@@]34C[C@@H]5[C@@]6(C)CCCC(C)(C)C6CC[C@@]5(C)N(c5ccccc53)[C@H]4N2C1=O` (stereo partly drawn), for which the Potency is 0.502 µM (active) in the experiment with CRL-7250 and 0.796 µM (active) in the experiment with HEK293. Also, the call in the experiment with HaCat [1] was inactive. Further, the max response in the experiment with NIH3T3 was -3.44%. For the same molecule, the outcome in the experiment on HACAT [2] was “inactive [at 17.4 µM]”.

With `Cc1[nH]c(/C=C2\C(=O)Nc3ccc(S(=O)(=O)N(C)c4cccc(Cl)c4)cc32)c(C)c1C(=O)N1CCN(C)CC1`, the molecule was called inactive in the experiment on CRL-7250, in the experiment on HaCat [1] and with HACAT [2]. For the same molecule, the Potency with HEK293 is 6.51 µM (active).

The record behind these values is PubChem BioAssay (NCATS).
